Assay results published in the supplement of paper PMC12636033.
± gives the standard deviation of the averaged measurements. In all, about 33,000 sequences were measured (“E-score (rank enrichment, -0.5 to 0.5)”: median about -0.0075, highest 2% from about 0.23 on). Many of the other results were omitted from the sample, so the highest values are more common in it than they were.

tested on: WT Max(13-93) synthetic (M65Nle); experiment: PBM 8-mer E-score (E-score (rank enrichment, -0.5 to 0.5)); higher = stronger preferential binding
Description: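 Protein binding microarray (universal PBM chip covering all 10-mers in fixed probe flanks) with chemically synthesized human Max(13-93) bHLH-LZ analogs (not full-length Max) bearing noncanonical residues (hArg, Tha, Aib, Nle at 65) and aromatic Cys staples. Read-out per 8-mer (and its reverse complement): E-score (rank-based enrichment, -0.5 to 0.5) and Z-score of median probe intensity.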

Going from TAATAACA to CCATAACC, the “PBM 8-mer E-score” value rises from 0.131 ± 0.0072 to 0.145 ± 0.0043.

First: CCATAACG
Second: GAATAACA
The “PBM 8-mer E-score” value of the first is lower: -0.0417 ± 0.027 for the first, 0.242 ± 0.094 for the second.

Compared with GCATAACC, CAATAACA is higher in “PBM 8-mer E-score” value: -0.0331 ± 0.022 for the first, 0.193 ± 0.046 for the second.

CAAGTAAC and AAGGACAA are within error of each other in “PBM 8-mer E-score” value: 0.0157 ± 0.17 for the first, -0.103 ± 0.0038 for the second.

Compared with AGACTTAC, GGACTGAC is lower in “PBM 8-mer E-score” value: 0.0412 ± 0.036 for the first, -0.163 ± 0.079 for the second.

Going from ACGCGGAC to CCCCTTAG, the “PBM 8-mer E-score” value falls from 0.112 ± 0.0026 to -0.25 ± 0.047.

Going from ACACACAA to ACACACGC, the “PBM 8-mer E-score” value rises from 0.0899 ± 0.06 to 0.208 ± 0.02.

First: ACACACGT
Second: CTACACGA
The “PBM 8-mer E-score” value of the first is higher: 0.295 ± 0.028 for the first, -0.00142 ± 0.052 for the second.

ATACACGA and GCACACGA are within error of each other in “PBM 8-mer E-score” value: 0.194 ± 0.032 for the first, 0.121 ± 0.081 for the second.

First: GCACACGC
Second: ACACACAT
The “PBM 8-mer E-score” value of the first is higher: 0.284 ± 0.051 for the first, 0.208 ± 0.024 for the second.

Going from ACACACGA to TCACACGA, the “PBM 8-mer E-score” value falls from 0.252 ± 0.021 to 0.0202 ± 0.039.

Going from GTACACGA to ACACACGG, the “PBM 8-mer E-score” value falls from 0.246 ± 0.037 to -0.09 ± 0.023.

GGCACATA and TGCGTTAA are within error of each other in “PBM 8-mer E-score” value: -0.00374 ± 0.019 for the first, -0.0126 ± 0.025 for the second.

Going from CACAATAC to AGGGTTCG, the “PBM 8-mer E-score” value falls from 0.204 ± 0.018 to 0.0226 ± 0.091.

Going from GCCATACA to AACCCCCT, the “PBM 8-mer E-score” value falls from 0.0396 ± 0.039 to -0.12 ± 0.022.

AGGATCTG and CCAACCGC are within error of each other in “PBM 8-mer E-score” value: -0.1 ± 0.11 for the first, -0.126 ± 0.13 for the second.

First: CTGCCCCC
Second: CAAAATAC
The “PBM 8-mer E-score” value of the first is lower: -0.128 ± 0.089 for the first, 0.189 ± 0.047 for the second.

Compared with GACCATGC, AACCATGC is lower in “PBM 8-mer E-score” value: 0.27 ± 0.043 for the first, 0.162 ± 0.018 for the second.

Going from CAGCATGC to GAGCATAC, the “PBM 8-mer E-score” value falls from 0.237 ± 0.04 to 0.00326 ± 0.079.

First: GAGCATGC
Second: GACCATGA
The “PBM 8-mer E-score” value of the first is higher: 0.249 ± 0.018 for the first, -0.0818 ± 0.059 for the second.

First: CAGCATAG
Second: CGGCATGC
The “PBM 8-mer E-score” value of the first is lower: -0.0673 ± 0.062 for the first, 0.124 ± 0.05 for the second.

Going from CAGCATGA to GAGCATGA, the “PBM 8-mer E-score” value rises from 0.128 ± 0.022 to 0.205 ± 0.03.

First: CAGCATAC
Second: CAGCATGG
The “PBM 8-mer E-score” value of the first is lower: 0.0204 ± 0.073 for the first, 0.331 ± 0.028 for the second.

ATCGCGGC and CGAAACGC are within error of each other in “PBM 8-mer E-score” value: -0.136 ± 0.14 for the first, -0.14 ± 0.0054 for the second.

Going from GAACACTC to ATTTATTA, the “PBM 8-mer E-score” value rises from -0.0859 ± 0.0037 to 0.152 ± 0.031.

Compared with ATACCAAA, CTAATGGA is lower in “PBM 8-mer E-score” value: 0.124 ± 0.029 for the first, -0.125 ± 0.0031 for the second.

Compared with ACCATATC, ACCATATA is higher in “PBM 8-mer E-score” value: 0.0455 ± 0.019 for the first, 0.248 ± 0.043 for the second.

First: ACTATATA
Second: GCTATATA
The “PBM 8-mer E-score” value of the first is higher: 0.274 ± 0.0075 for the first, 0.146 ± 0.04 for the second.

ACTATATC and ACCATATG are within error of each other in “PBM 8-mer E-score” value: 0.21 ± 0.015 for the first, 0.221 ± 0.0037 for the second.

ACCGGCAC and CTATCTCC are within error of each other in “PBM 8-mer E-score” value: 0.0185 ± 0.12 for the first, -0.00138 ± 0.076 for the second.

Compared with GAAGTAGA, ACTGATCG is lower in “PBM 8-mer E-score” value: 0.0186 ± 0.0018 for the first, -0.106 ± 0.045 for the second.

Going from AGGTGTAT to ACGTGTAC, the “PBM 8-mer E-score” value rises from 0.136 ± 0.019 to 0.354 ± 0.014.

Going from GCGTGTAC to CCGTGTAA, the “PBM 8-mer E-score” value falls from 0.125 ± 0.015 to -0.00838 ± 0.1.

Going from ACGTGTAG to AAGTGTAT, the “PBM 8-mer E-score” value falls from 0.1905 ± 0.0018 to 0.149 ± 0.018.

First: ACGTGTAA
Second: ACGTGTAT
The “PBM 8-mer E-score” value of the first is lower: 0.35 ± 0.019 for the first, 0.4013 ± 0.0019 for the second.

TCGTGTAA and ATTACCCA are within error of each other in “PBM 8-mer E-score” value: 0.1 ± 0.05 for the first, 0.146 ± 0.11 for the second.

Compared with CCCTAAGC, ATATATGC is higher in “PBM 8-mer E-score” value: -0.152 ± 0.068 for the first, 0.0949 ± 0.049 for the second.

ATATATGA and ATATATGG are within error of each other in “PBM 8-mer E-score” value: 0.0913 ± 0.21 for the first, 0.244 ± 0.055 for the second.

Going from AAATGTGA to ATATAGTA, the “PBM 8-mer E-score” value rises from 0.026 ± 0.14 to 0.228 ± 0.029.

GTATATGA and ATATAGTG are within error of each other in “PBM 8-mer E-score” value: 0.266 ± 0.019 for the first, 0.2556 ± 0.0011 for the second.

TAATGTGA and CAATGTGA are within error of each other in “PBM 8-mer E-score” value: 0.233 ± 0.075 for the first, 0.179 ± 0.0028 for the second.

CTATATGA and ATATAGTC are within error of each other in “PBM 8-mer E-score” value: 0.0892 ± 0.063 for the first, 0.107 ± 0.0014 for the second.

Going from CTATATGC to CCTGGCCG, the “PBM 8-mer E-score” value falls from 0.168 ± 0.083 to -0.194 ± 0.086.
